Laboratory results reported in PubChem BioAssay (NCI).
The panel holds about 79,000 compounds, 15% with a hit somewhere; the sample as a whole holds those more often. Calls of active or inactive are those of the source. No stated cut-off is given here; in the data, active means growth inhibition above about 70%; inactive means the rest.

Tests used:
[1] = NCI Yeast Anticancer Drug Screen. Data for the rad50 strain (AID 155);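 further: 0% = growth of vehicle-only cultures of the same strain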; settings: S. cerevisiae rad50 strain growth inhibition; at 50.0 µM; active compounds read high
Procedure, shortened: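 Inhibition values express reduced yeast growth in compound-treated cultures relative to vehicle-treated controls.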

[2] = NCI Yeast Anticancer Drug Screen. Data for the mec2-1 strain (AID 157); settings: S. cerevisiae mec2-1 strain, at 50.0 µM, active compounds read high
Procedure, shortened: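 mec2-1 yeast strain, carrying an alteration in DNA damage repair or cell cycle control, was exposed to compounds; growth inhibition was measured relative to vehicle-treated controls.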

[3] = NCI Yeast Anticancer Drug Screen. Data for the sgs1 mgt1 strain (AID 161);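 further: 0% = growth of cultures given vehicle only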; settings: S. cerevisiae sgs1 mgt1 strain, at 50.0 µM, active compounds read high
Procedure, shortened: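 Growth of a repair-deficient yeast mutant was monitored after compound treatment and expressed as inhibition relative to vehicle-treated cultures.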

[4] = NCI Yeast Anticancer Drug Screen. Data for the cln2 rad14 strain (AID 165);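 further: 0% = growth equal to vehicle treated cultures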; settings: S. cerevisiae cln2 rad14 strain, at 50.0 µM, active compounds read high
Procedure, shortened: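 Yeast carrying cln2 and rad14 alterations (cell cycle control and DNA damage repair) were exposed to compounds. Growth inhibition was measured against vehicle-treated controls.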

[5] = NCI Yeast Anticancer Drug Screen. Data for the bub3 strain (AID 167); settings: S. cerevisiae bub3 mutant strain, at 50.0 µM, active compounds read high
Procedure, shortened: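 Steps: expose the mutant yeast strain to compound; grow alongside vehicle-treated cultures; measure growth; express inhibition against the vehicle cultures.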

[6] = NCI Yeast Anticancer Drug Screen. Data for the mlh1 rad18 strain (AID 175); settings: S. cerevisiae mlh1 rad18 strain growth inhibition; at 50.0 µM; active compounds read high
Procedure, shortened: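 Growth inhibition of the yeast strain was measured after compound exposure and expressed relative to vehicle-treated controls. The strain carries defined defects in DNA damage repair.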

Measured: growth inhibition

Cc1ccc(-n2c(=O)nc([O-])[n+]3ccccc23)cc1
inactive: [1] -2.85% | [2] -6.85% | [3] -7.95% | [4] -24.8% | [5] -3.75% | [6] 6.65%

Nc1ccc(S(=O)c2ccc(N)cc2)cc1
inactive: [1] 27.9% | [2] -14.1% | [3] 8.25% | [4] 20.8% | [5] 18.6% | [6] 33.1%

CC1(C)C(c2ccccc2)=NN(O)c2ccccc21
inactive: [1] -22.3% | [2] -15.8% | [3] 0.25% | [4] 15.4% | [5] -4.5% | [6] -9.4%

NC(N)=NC(N)=Nc1ccc(-c2ccc(N=C(N)N=C(N)N)cc2)cc1
inactive: [1] 0.85% | [2] -0.3% | [3] -0.7% | [4] 6.15% | [5] 7.9% | [6] 13.6%

Cn1c(=O)nc(N)n(NC(=O)CCl)c1=O
inactive: [1] 30.6% | [2] 10.3% | [3] 23.6% | [4] 9.9% | [5] -6.6% | [6] 15.4%

CC(C(=O)O)C(NC(=O)c1ccccc1)C(=O)O (stereo not drawn)
inactive: [1] 11.5% | [2] 5.35% | [3] 0.2% | [4] 16% | [5] 4.4% | [6] 13.4%

O=C(O)[C@H](CSSC[C@@H](C(=O)O)N1C(=O)c2ccccc2C1=O)N1C(=O)c2ccccc2C1=O
inactive: [1] 20.3% | [2] -6.4% | [3] -4.85% | [4] 31.4% | [5] 2.8% | [6] -4.4%

O=C1C(=O)N(c2cc(Cl)ccc2Cl)C(=O)C(=O)C1c1nc2ccccc2s1
inactive: [1] -7.8% | [2] 18.6% | [3] 0.3% | [4] -18.8% | [5] 9.4% | [6] -19.4%

[Cl][Pt+2][Cl].[NH-]c1ccccc1F.[NH-]c1ccccc1F
inactive: [1] 11.2% | [2] 32.9% | [3] -14.8% | [4] 15.8% | [5] -26.9% | [6] 34.4%

NC(N)=Nc1ccccc1OC1OC(CO)C(O)C(O)C1O (stereo not drawn)
inactive: [1] -12.4% | [2] 16.1% | [3] 2.55% | [4] -50.5% | [5] -7% | [6] -2.25%

Cn1c(=O)c2[nH]c(=S)n(C)c2n(C)c1=O
inactive: [1] 31.8% | [2] -8.35% | [3] -2% | [4] 11.2% | [5] -13.6% | [6] 15.5%

Cc1cc([NH-])c([NH-])cc1C.[Cl][Pt+2][Cl]
inactive: [1] -2.85% | [2] -6.4% | [3] -0.15% | [4] -0.3% | [5] -6.4% | [6] -25.9%

CCN(CC)CC(O)CO (stereo not drawn)
inactive: [1] -4.55% | [2] -16.6% | [3] -17.1% | [4] 5.9% | [5] 2% | [6] 1.35%

CCCCCCCCNC(=O)CBr
inactive: [1] 5.3% | [2] 9.85% | [3] 22.8% | [4] -25.4% | [5] 13.3% | [6] 6.15%

O=S(=O)(O)c1cc(O)ccc1O.O=S(=O)(O)c1cc(O)ccc1O.[NH-]C1CCCCC1[NH-].[Pt+2]
inactive: [1] 17.6% | [2] -4.85% | [3] -5.2% | [4] 4.8% | [5] -0.85% | [6] -3.25%

CC(=O)CCC(CC=O)C(C)C (stereo not drawn)
inactive: [1] 3.35% | [2] 0% | [3] 7.6% | [4] -4.9% | [5] -3.65% | [6] 2.6%

Cc1ccc(OC/C=C/c2ccc([N+](=O)[O-])cc2)cc1
inactive: [1] -1.45% | [2] -9.3% | [3] -7.4% | [4] -58.8% | [5] -4.55% | [6] -19.2%

CC[N+](C)(CC)CCN1C(=O)CC[C@@]2(C)C1=CC[C@@H]1[C@@H]2CC[C@@]2(C)[C@H]1CC[C@]2(C)O
inactive: [1] 6.65% | [2] 8.8% | [3] 6.45% | [4] 29.5% | [5] 9.7% | [6] 12.1%
